Assay results from PubChem BioAssay (EPA / NIEHS).
Records with an inconclusive call do not appear. Calls of active or inactive are those of the source. The calls were made as follows, unless noted: active = hit-call score of the fitted dose curve at least 0.9, where 1 is the maximum; inactive = score below 0.9.

What was measured:
[1] = biological target: Paired box protein Pax-6 (Homo sapiens) (UniProt P26367); test: ATG_Pax6_CIS: Attagene CIS-FACTORIAL HepG2 Assay for human Paired Box 6 (PAX6) (AID 2282956); details: HepG2 CIS-FACTORIAL PAX6 reporter transcription, RNA readout; actives raise or lower the signal
Sequence of Paired box protein Pax-6 (Homo sapiens) (P26367 whole entry, looked up): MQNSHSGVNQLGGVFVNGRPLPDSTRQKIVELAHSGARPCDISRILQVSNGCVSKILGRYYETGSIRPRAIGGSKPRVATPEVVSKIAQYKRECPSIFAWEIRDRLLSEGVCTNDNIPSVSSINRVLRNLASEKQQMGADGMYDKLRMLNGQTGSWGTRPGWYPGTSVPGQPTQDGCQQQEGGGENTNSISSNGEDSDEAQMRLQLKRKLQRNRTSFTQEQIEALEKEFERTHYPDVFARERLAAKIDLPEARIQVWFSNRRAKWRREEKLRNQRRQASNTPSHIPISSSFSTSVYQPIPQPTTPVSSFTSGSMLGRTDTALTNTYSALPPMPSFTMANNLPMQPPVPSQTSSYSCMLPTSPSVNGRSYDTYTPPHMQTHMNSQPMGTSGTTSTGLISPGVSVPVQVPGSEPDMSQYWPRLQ
Method in brief: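 Read-out is reporter transcript level, measured by RT-PCR with fluorescent primer extension and capillary electrophoresis after 24 h dosing of transfected HepG2 cells. Activity in either direction fitted relative to DMSO control.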

[2] = ATG_PXRE_CIS: Attagene CIS-FACTORIAL HepG2 Assay for human Pregnane X Receptor Element (PXRE) (AID 2282957); details: HepG2 Attagene CIS-FACTORIAL PXRE reporter, mRNA; actives raise or lower the signal
Method in brief: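 Using HepG2 transfected with multiple reporter transcription units, endogenous factor-driven transcription was scored as reporter mRNA after 24 h exposure.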

[3] = ATG_RORE_CIS: Attagene CIS-FACTORIAL HepG2 Assay for human RAR-related Orphan Receptor Element (RORE) (AID 2282959); details: HepG2 Attagene cis-factorial RORE reporter, mRNA; actives raise or lower the signal
Method in brief: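 Measured here: transcript induction of a cis-regulated reporter in HepG2 cells transiently transfected via FuGene 6. After 24 h, RNA was processed by RT-PCR and fluorescent capillary electrophoresis; DMSO defined baseline activity.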

[4] = ATG_Sox_CIS: Attagene CIS-FACTORIAL HepG2 Assay for human SRY-box transcription factor (SOX) (AID 2282960); details: HepG2 Attagene cis-factorial SOX reporter, mRNA; actives raise or lower the signal
Method in brief: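 Using transiently transfected HepG2 cells, reporter transcription driven by cis elements was assessed 24 h after dosing. Signal was fluorescence of capillary-separated RT-PCR products, with DMSO defining baseline activity.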

[5] = biological target: Transcription factor Sp1 (Homo sapiens) (UniProt P08047); test: ATG_Sp1_CIS: Attagene CIS-FACTORIAL HepG2 Assay for human Specificity Protein 1 (Sp1) (AID 2282961); details: HepG2 Sp1 cis-reporter transcription, actives raise or lower the signal
Sequence of Transcription factor Sp1 (Homo sapiens) (P08047 whole entry, looked up): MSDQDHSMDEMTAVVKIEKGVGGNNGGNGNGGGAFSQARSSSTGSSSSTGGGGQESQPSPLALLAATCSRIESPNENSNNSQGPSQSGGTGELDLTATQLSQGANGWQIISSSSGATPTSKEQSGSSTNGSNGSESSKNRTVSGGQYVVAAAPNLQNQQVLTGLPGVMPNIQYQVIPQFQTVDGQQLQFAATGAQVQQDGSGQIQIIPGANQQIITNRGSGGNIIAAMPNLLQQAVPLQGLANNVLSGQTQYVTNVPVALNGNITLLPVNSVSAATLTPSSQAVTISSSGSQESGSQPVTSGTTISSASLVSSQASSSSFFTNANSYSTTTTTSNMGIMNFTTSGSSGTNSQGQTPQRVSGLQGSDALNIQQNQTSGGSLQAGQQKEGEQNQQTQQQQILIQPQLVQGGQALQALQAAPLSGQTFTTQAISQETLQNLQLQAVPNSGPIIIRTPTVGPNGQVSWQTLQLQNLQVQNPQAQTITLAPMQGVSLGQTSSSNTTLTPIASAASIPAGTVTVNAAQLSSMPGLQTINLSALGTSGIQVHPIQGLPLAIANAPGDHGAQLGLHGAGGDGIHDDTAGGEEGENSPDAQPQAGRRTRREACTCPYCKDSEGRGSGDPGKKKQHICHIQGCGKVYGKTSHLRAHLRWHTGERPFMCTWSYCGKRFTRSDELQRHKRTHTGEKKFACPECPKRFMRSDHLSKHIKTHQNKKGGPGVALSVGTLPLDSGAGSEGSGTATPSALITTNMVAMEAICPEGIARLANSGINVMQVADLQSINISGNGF
Method in brief: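 After transient transfection of HepG2 cells with cis-promoter reporter units and 24 h chemical treatment, reporter transcripts were quantified by RT-PCR and capillary electrophoresis fluorescence. Gain- and loss-of-signal fitted against DMSO.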

[6] = biological target: Signal transducer and activator of transcription 3 (Homo sapiens) (UniProt P40763); test: ATG_STAT3_CIS: Attagene CIS-FACTORIAL HepG2 Assay for human Signal Transducer and Activator of Transcription 3 (STAT3) (AID 2282963); details: HepG2, Attagene cis-factorial STAT3 reporter transcription; actives raise or lower the signal
Sequence of Signal transducer and activator of transcription 3 (Homo sapiens) (P40763 whole entry, looked up, the tested form may be a part): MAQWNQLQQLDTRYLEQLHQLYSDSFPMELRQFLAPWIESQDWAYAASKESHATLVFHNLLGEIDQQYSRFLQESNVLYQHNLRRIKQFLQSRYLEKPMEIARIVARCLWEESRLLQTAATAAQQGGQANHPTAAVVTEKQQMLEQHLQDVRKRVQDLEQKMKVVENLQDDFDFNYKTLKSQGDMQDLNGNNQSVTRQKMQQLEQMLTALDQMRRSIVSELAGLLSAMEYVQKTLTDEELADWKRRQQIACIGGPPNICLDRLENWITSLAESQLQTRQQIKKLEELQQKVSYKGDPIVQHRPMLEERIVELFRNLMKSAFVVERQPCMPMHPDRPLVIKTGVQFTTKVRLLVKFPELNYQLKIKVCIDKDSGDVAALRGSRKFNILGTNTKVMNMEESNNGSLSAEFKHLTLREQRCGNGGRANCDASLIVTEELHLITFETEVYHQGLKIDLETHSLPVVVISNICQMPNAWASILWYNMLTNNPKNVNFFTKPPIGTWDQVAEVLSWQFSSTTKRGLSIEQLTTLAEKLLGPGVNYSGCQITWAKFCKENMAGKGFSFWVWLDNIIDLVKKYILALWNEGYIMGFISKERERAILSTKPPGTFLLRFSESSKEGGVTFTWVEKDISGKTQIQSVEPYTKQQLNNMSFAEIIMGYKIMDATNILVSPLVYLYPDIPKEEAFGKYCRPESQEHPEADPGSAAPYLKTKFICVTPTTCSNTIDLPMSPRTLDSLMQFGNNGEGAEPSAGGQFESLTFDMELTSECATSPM
Method in brief: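 Fluorescence intensity of 6-FAM-labelled reporter fragments, separated by capillary electrophoresis after RT-PCR, gave the signal. Cells were HepG2 transfected with cis-element reporter units and treated 24 h; fitting was bidirectional relative to DMSO.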

[7] = ATG_TA_CIS: Attagene CIS-FACTORIAL HepG2 Assay for human TA Basal Promoter (AID 2282964); details: HepG2 Attagene CIS-factorial TA basal promoter reporter; actives raise or lower the signal
Method in brief: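 Transient MRTU transfection of HepG2 preceded 24 h compound exposure. Reporter mRNA levels were then read by RT-PCR with capillary electrophoresis, and this background-control endpoint was fitted bidirectionally to DMSO.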

[8] = ATG_TCF_b_cat_CIS: Attagene CIS-FACTORIAL HepG2 Assay for human T-Cell-Factor with beta-catenin (TCF/b-cat) (AID 2282965); details: HepG2 TCF/beta-catenin cis-reporter transcription, actives raise or lower the signal
Method in brief: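 Cells of the HepG2 line carry transiently transfected reporter units whose promoters respond to endogenous factors. Twenty-four hours post-dosing, reporter mRNA induction is measured by fluorescent RT-PCR and capillary electrophoresis, with DMSO as baseline.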

[9] = ATG_TAL_CIS: Attagene CIS-FACTORIAL HepG2 Assay for human TAL Basal Promoter (AID 2282966); details: HepG2 Attagene cis-factorial TAL promoter reporter; actives raise or lower the signal;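 also: background control endpoint measuring basal TAL promoter reporter mRNA not a specific factor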
Method in brief: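 After 24 hours of chemical exposure, transfected HepG2 cells yielded RNA that was converted to 6-FAM-labelled, HpaI-digested reporter fragments for capillary electrophoresis. Values derive from bidirectional fitting against DMSO controls.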

[10] = ATG_TGFb_CIS: Attagene CIS-FACTORIAL HepG2 Assay for human Transforming Growth Factor (TGF) (AID 2282967); details: HepG2 Attagene CIS TGFb reporter, mRNA transcription; actives raise or lower the signal
Method in brief: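 After a 24-hour incubation with compound, transfected HepG2 cells were lysed for RNA; reporter cDNA was amplified, fluorescently end-labeled and separated by CE. DMSO served as baseline for bidirectional fits.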

[11] = biological target: Nuclear receptor subfamily 1 group I member 3 (Homo sapiens) (UniProt Q14994); test: ATG_CAR_TRANS: Attagene TRANS-FACTORIAL HepG2 Assay for human Constitutive Androstane Receptor (CAR) (AID 2282969; active = hit-call score of the fitted dose curve at least 0.9, where 1 is the maximum;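 also: activators raise reporter mRNA above DMSO so AC50 marks induction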); details: HepG2 Attagene TRANS-FACTORIAL CAR reporter
Sequence of Nuclear receptor subfamily 1 group I member 3 (Homo sapiens) (Q14994 whole entry, looked up, the tested form may be a part): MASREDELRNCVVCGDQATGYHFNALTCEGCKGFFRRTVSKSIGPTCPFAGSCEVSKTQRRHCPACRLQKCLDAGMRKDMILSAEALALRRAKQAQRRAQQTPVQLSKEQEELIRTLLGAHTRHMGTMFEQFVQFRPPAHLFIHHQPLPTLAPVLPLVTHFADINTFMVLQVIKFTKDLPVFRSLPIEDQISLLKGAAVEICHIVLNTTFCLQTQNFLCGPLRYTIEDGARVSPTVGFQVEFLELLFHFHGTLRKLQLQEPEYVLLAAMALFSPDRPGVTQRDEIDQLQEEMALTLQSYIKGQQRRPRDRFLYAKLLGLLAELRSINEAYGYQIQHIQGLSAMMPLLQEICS
Method in brief: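 Transiently transfected HepG2, multiplex TRANS reporters (CAR-Gal4 chimera driving GAL4-UAS reporter). 24 h dosing. Readout: reporter transcript by RT-PCR + capillary electrophoresis, fluorescence intensity; positive direction vs DMSO.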

[12] = biological target: Estrogen receptor (Homo sapiens) (UniProt P03372); test: ATG_ERa_TRANS: Attagene TRANS-FACTORIAL HepG2 Assay for human Estrogen Receptor alpha (ERa) (AID 2282970; active = hit-call score of the fitted dose curve at least 0.9, where 1 is the maximum); details: HepG2 Attagene TRANS ERa GAL4 reporter, mRNA
Sequence of Estrogen receptor (Homo sapiens) (P03372 whole entry, looked up, the tested form may be a part): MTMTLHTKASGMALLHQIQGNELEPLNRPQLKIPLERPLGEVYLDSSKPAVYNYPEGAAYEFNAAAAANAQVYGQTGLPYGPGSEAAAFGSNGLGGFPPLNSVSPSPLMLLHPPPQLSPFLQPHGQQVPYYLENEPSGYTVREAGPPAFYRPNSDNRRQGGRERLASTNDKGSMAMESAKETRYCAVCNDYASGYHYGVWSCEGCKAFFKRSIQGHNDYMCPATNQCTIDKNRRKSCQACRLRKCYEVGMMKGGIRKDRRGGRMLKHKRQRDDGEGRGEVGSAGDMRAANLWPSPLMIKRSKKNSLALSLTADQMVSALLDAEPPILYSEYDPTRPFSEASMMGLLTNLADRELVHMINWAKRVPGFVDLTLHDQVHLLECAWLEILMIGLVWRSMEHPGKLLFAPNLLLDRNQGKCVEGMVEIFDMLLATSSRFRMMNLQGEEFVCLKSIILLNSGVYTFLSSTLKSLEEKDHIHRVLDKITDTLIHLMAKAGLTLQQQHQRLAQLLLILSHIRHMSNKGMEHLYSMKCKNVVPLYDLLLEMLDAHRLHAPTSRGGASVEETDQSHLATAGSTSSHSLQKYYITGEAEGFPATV
Method in brief: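 Liver-derived HepG2 cells expressing chimeric nuclear receptor-Gal4 proteins from transient transfection were exposed for 24 hours. Gain of reporter mRNA signal versus DMSO, read by capillary electrophoresis of FAM-labelled PCR products, was recorded.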

[13] = biological target: X-box-binding protein 1 (Homo sapiens) (UniProt P17861); test: ATG_Xbp1_CIS: Attagene CIS-FACTORIAL HepG2 Assay for human X-box Binding Protein 1 (XBP1) (AID 2282972); details: HepG2 XBP1 cis-element reporter, Attagene multiplex; actives raise or lower the signal
Sequence of X-box-binding protein 1 (Homo sapiens) (P17861 whole entry, looked up): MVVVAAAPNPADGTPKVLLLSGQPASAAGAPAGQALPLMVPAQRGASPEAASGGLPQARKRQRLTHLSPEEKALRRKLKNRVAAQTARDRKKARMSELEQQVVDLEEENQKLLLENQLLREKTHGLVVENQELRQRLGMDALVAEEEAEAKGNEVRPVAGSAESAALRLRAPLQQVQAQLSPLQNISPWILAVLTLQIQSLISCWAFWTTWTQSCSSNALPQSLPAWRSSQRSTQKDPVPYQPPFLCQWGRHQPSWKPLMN
Method in brief: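 Reporter transcripts were quantified by RT-PCR with fluorescent primer extension and capillary electrophoresis after 24 h chemical exposure. Cells: transiently transfected HepG2 carrying cis-regulated reporter constructs; data fitted bidirectionally relative to DMSO.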

[14] = ATG_GAL4_TRANS: Attagene TRANS-FACTORIAL HepG2 Assay for GAL4 (Internal Marker) (AID 2282976; active = hit-call score of the fitted dose curve at least 0.9, where 1 is the maximum); details: HepG2 Attagene TRANS GAL4 internal marker reporter
Method in brief: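 First, HepG2 cells were transfected with reporter units under GAL4-UAS control. Next, they were treated with chemical for 24 h. Finally, RNA was reverse-transcribed, PCR-amplified, FAM-labelled and resolved by capillary electrophoresis, with induction scored against DMSO.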

[15] = ATG_SREBP_CIS: Attagene CIS-FACTORIAL HepG2 Assay for human Sterol Regulatory Element Binding (SREBP) (AID 2282962); details: HepG2 Attagene cis-factorial SREBP reporter, mRNA; actives raise or lower the signal
Method in brief: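 Endogenous SREBP activity read as cis-element-driven reporter transcript in transiently transfected HepG2, 24 h post-dosing; quantified via RT-PCR plus capillary electrophoresis of fluorescent fragments. Gain or loss of signal fitted relative to DMSO baseline.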

[16] = ATG_VDRE_CIS: Attagene CIS-FACTORIAL HepG2 Assay for human Vitamin D Receptor Element (VDRE) (AID 2282968); details: HepG2 VDRE cis-reporter transcription, actives raise or lower the signal
Method in brief: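 Compounds were applied for 24 h to HepG2 cells transfected with promoter-regulated reporter units. Total RNA was reverse-transcribed, and reporter amplicons were fluorescently labelled and sized by capillary electrophoresis.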

[17] = ATG_M_19_TRANS: Attagene TRANS-FACTORIAL HepG2 Assay for M19 Transcription Factor (Internal Marker) (AID 2282974; active = hit-call score of the fitted dose curve at least 0.9, where 1 is the maximum); details: HepG2 Attagene TRANS-FACTORIAL M19 internal marker reporter
Method in brief: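 Gain-of-signal in reporter mRNA, relative to DMSO, was scored from capillary electrophoresis fluorescence. HepG2 cells carried transiently transfected multiple reporter transcription units and were incubated with test chemicals for 24 h.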

[18] = biological target: Steroid hormone receptor ERR1 (Homo sapiens) (UniProt P11474); test: ATG_ERRa_TRANS: Attagene TRANS-FACTORIAL HepG2 Assay for human Estrogen-Related Receptor alpha (ERRa) (AID 2282971; active = hit-call score of the fitted dose curve at least 0.9, where 1 is the maximum); details: HepG2 Attagene TRANS reporter, ERRa transactivation
Sequence of Steroid hormone receptor ERR1 (Homo sapiens) (P11474 whole entry, looked up, the tested form may be a part): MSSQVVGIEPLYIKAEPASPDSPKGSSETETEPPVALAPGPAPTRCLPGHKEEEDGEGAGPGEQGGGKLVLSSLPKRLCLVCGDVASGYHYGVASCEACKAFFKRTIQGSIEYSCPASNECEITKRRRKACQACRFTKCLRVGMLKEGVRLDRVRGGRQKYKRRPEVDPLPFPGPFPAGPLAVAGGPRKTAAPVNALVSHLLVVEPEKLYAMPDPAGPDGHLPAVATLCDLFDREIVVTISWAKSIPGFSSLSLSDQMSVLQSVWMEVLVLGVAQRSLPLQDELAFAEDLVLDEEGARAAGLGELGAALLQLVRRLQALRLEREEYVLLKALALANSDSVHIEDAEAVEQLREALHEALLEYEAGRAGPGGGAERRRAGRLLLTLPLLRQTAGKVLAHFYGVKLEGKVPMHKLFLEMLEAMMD
Method in brief: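 Reporter transcript induction was quantified by RT-PCR and capillary electrophoresis of FAM-labelled, HpaI-cut products after 24 h treatment of HepG2 cells carrying transiently transfected GAL4-UAS reporter units and an exogenous ERRa-Gal4 fusion; activity scored as increase over DMSO.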

[19] = biological target: Estrogen-related receptor gamma (Homo sapiens) (UniProt P62508); test: ATG_ERRg_TRANS: Attagene TRANS-FACTORIAL HepG2 Assay for human Estrogen-Related Receptor gamma (ERRg) (AID 2282977; active = hit-call score of the fitted dose curve at least 0.9, where 1 is the maximum;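 also: hits increase reporter signal over DMSO so potencies reflect activators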); details: HepG2 Attagene TRANS reporter, ERRg transactivation
Sequence of Estrogen-related receptor gamma (Homo sapiens) (P62508 whole entry, looked up, the tested form may be a part): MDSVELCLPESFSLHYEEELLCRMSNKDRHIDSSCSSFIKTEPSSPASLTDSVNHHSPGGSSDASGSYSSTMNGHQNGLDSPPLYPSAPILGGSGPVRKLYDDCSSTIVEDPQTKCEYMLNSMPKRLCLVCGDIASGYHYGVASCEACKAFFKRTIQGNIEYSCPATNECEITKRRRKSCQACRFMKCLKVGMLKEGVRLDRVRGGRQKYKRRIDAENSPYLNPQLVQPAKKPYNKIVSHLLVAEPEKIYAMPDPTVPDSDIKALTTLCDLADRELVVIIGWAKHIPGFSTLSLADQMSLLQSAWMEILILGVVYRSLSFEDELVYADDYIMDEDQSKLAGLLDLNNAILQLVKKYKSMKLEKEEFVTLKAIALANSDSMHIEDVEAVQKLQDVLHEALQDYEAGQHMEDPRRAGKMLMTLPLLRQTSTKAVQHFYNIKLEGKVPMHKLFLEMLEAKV
Method in brief: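 Exogenous NR-Gal4 chimera activity measured as reporter transcript induction after 24 h in transiently transfected HepG2 cells. RNA reverse-transcribed, PCR-amplified, 6-FAM-labelled and resolved by capillary electrophoresis; increase over DMSO baseline.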

Measured: AC50

CC(=O)NS(=O)(=O)c1ccc(N)cc1
not listed: [15] | [16] | [17] | [18] | [19]
inactive: all other assays above

CC1OC1C1CCC2(C)OC2C1 (centres undefined)
active: [2] 36.7 µM
not listed: [6] | [13] | [18] | [19]
inactive: all other assays above

CNC(=S)N(C)C
not listed: [8] | [17] | [18] | [19]
inactive: all other assays above

[Cl][In]([Cl])[Cl]
not listed: [8] | [14] | [17]
inactive: all other assays above

CC1(C)[C@H]2CC[C@]1(C)C(=O)C2
not listed: [11] | [12] | [16] | [17]
inactive: all other assays above

O=C1OC(=O)c2cc(Oc3ccc4c(c3)C(=O)OC4=O)ccc21
not listed: [11] | [12] | [17] | [18] | [19]
inactive: all other assays above

OC1OCCOC1O (centres undefined)
not listed: [6] | [17] | [18] | [19]
inactive: all other assays above

Cc1cc(C)c(C(=O)O)c(C)c1
not listed: [11] | [13] | [17] | [18] | [19]
inactive: all other assays above

O=C1CCCC1
active: [2] 62.7 µM
not listed: [11] | [12] | [17]
inactive: all other assays above

CC1=NC(C)OC1C (centres undefined)
active: [2] 7.08 µM | [8] 100 µM | [16] 9.63 µM
not listed: [11] | [12] | [18] | [19]
inactive: all other assays above

CC1=CC[C@H](C(C)C)C=C1
active: [2] 1.98 µM
not listed: [3] | [16] | [18] | [19]
inactive: all other assays above

CCOC(=O)Cc1cccc2ccccc12
active: [2] 71.7 µM
not listed: [3] | [11] | [13] | [14] | [18]
inactive: all other assays above

Cc1cc(=O)n(-c2ccccc2)n1C
not listed: [7] | [11] | [14] | [19]
inactive: all other assays above

O=P(O)(O)Oc1ccccc1
not listed: [8] | [11] | [12] | [14] | [15] | [17] | [18] | [19]
inactive: all other assays above

Cc1ccc(N/N=c2\c(=O)cc/c(=N/Nc3ccc(S(=O)(=O)O)cc3)c2=O)c(C)c1
active: [2] 42.6 µM | [12] 100 µM
not listed: [14] | [16] | [17]
inactive: all other assays above

CC(C)(C)c1ccc(OC(=O)c2ccccc2O)cc1
active: [2] 15.3 µM | [12] 6.14 µM
not listed: [6] | [14] | [17] | [18] | [19]
inactive: all other assays above
